According to PubChem BioAssay AID2253 (Southern Research Specialized Biocontainment Screening …, 2010):
About 1,300 (59%) of roughly 2,200 compounds were called active. How the calls were made is not given here. So high a share suggests a set chosen from earlier hits. The list is a sample of the results. Entries with a potency or affinity are not part of this list.

Assay: THP-1 cell cytotoxicity, dose response, cytotoxicity control for Salmonella PhoP regulon inhibitors, S. typhimurium screen hits (AID 2253)
Settings: THP-1 viability, CellTiter-Glo luminescence, 72 h; series mostly up to 50 µM

| Compound | outcome |
| --- | --- |
| Nc1nnc(-c2cccc(Cl)c2Cl)c(N)n1 | inactive |
| CCn1cc(C(=O)O)c(=O)c2cc3c(cc21)OCO3 | inactive |
| CCCn1c(N)c(C(=O)COC(=O)c2c(C)noc2C)c(=O)n(C)c1=O | inactive |
| Cc1ccccc1-n1c(=O)c2ccccc2n2cnnc12 | inactive |
| O=C(O)Cn1cc(C(=O)c2ccco2)c2ccccc21 | inactive |
| Cc1cc(C(=O)COC(=O)CNC(=O)c2ccco2)c(C)n1Cc1ccco1 | inactive |
| COc1ccc(N2CCN(C(=O)C3CCCO3)CC2)cc1 (stereo unspecified) | inactive |
| Cc1ccc(C)n1-c1cccc(N)c1 | inactive |
| N/C(=N\OC(=O)c1ccc(F)cc1)c1nonc1N | inactive |
| Cc1cc(C(=O)N/N=C/c2ccc[nH]2)no1 | inactive |
| CC(=O)N/N=C/c1ccc(OCCOc2ccc(Br)cc2)cc1 | inactive |
| CCOC(=O)C1=C(C)N(CCO)C(=O)NC1c1cccc(O)c1 (stereo unspecified) | inactive |
| Cc1cc(C)n(-c2ccc(C(=O)OCC(=O)Nc3ccc([N+](=O)[O-])cc3)cc2)n1 | inactive |
| Cc1ccc(/C=N/NC(=O)Cn2cnc3ccccc32)o1 | inactive |
| C=CCNC(=O)CC(=O)N/N=C/c1ccc(C(=O)OC)cc1 | inactive |
| COc1ccc(OC)c(C(C(=O)NCc2ccco2)N(C(=O)Cn2nnc3ccccc32)C(C)C)c1 (stereo unspecified) | inactive |
| O=C(C1CCN(C2CC(=O)N(Cc3ccccc3)C2=O)CC1)N1CCCCCC1 (stereo unspecified) | inactive |
| Cc1ccc(S(=O)(=O)N2C(=O)CCC2C(=O)N2CCN(C)CC2)cc1 (stereo unspecified) | inactive |
| CCn1cc(C(=O)NCCCN(C)C)c(=O)c2cc(F)c(N3CCN(C)CC3)cc21 | inactive |
| Cc1cccc(-n2nc3c(c2NC(=O)c2ccco2)CSC3)c1C | inactive |
| CC(=O)Nc1ccc(-n2nnnc2SCC(=O)Nc2cccc(NC(=O)c3ccco3)c2)cc1 | inactive |
| O=C(Nc1cccc(-c2cn3cccnc3n2)c1)c1ccco1 | inactive |
| O=C(NC1CCCCC1)n1c(=O)oc2ccc(Cl)cc21 | inactive |
| Cc1ccc(C(=O)C(OC(=O)COc2ccccc2C)c2ccccc2)cc1 (stereo unspecified) | inactive |

| Compound | outcome |
| --- | --- |
| Cc1ccc(C(=O)N2CC3(C(C)C)CN(C(=O)c4ccc(C)cc4)CC(C(C)C)(C2)C3=O)cc1 | inactive |
| COC(=O)c1cc(C#N)c(Oc2ccc(F)cc2)nc1C | inactive |
| Nc1nc(Nc2ccc(Cl)cc2)n[nH]1 | inactive |
| COC(=O)CSc1nc(SCc2ccccc2Cl)nc2c1CCCC2 | inactive |
| CCCCn1nnnc1NCc1cc(OC)c(OC)cc1OC | inactive |
| CCCCCNS(=O)(=O)c1cc(C)ccc1OC | inactive |
| COc1ccc(C(C)C)cc1S(=O)(=O)Nc1ccc(Cl)cn1 | inactive |
| C=CCNC(=O)C(=O)NN=C1CCN(C)CC1 | inactive |
| COc1ccc(N2CCN(C(=O)Nc3ccc(S(=O)(=O)N(C)C)cc3)CC2)cc1 | inactive |
| CCOCCCNC(=S)Nc1cc(C)cc(C)c1 | inactive |
| COc1cccc(-c2nc(-c3ccc(Br)o3)no2)c1 | inactive |
| COCCSc1ccccc1C(=O)NCC1CCCO1 (stereo unspecified) | inactive |
| COCCNC(=S)N(Cc1cccnc1)Cc1ccc(OC)c(OC)c1 | inactive |
| CC1=C(C(=O)Nc2cccnc2)C(c2ccccn2)n2nnnc2N1 (stereo unspecified) | inactive |
| CCOC(=O)C1=C(C)NC(=O)NC1c1ccsc1 (stereo unspecified) | inactive |
| CN1C(=O)CC(P(=O)(c2ccccc2)c2ccccc2)N(C)C1=O (stereo unspecified) | inactive |
| Cc1cn([C@H]2C[C@H](N=[N+]=[N-])[C@@H](CO)O2)c(=O)[nH]c1=O | inactive |
| C#CC(C)(CC)NC(=O)c1cc(OC)c(OC)c(OC)c1 (stereo unspecified) | inactive |
| COc1nsnc1NS(=O)(=O)c1ccc(NC(=S)NC(=O)c2ccncc2)cc1 | inactive |
| CCn1nnc(-c2ccccc2NS(=O)(=O)c2ccc(S(=O)(=O)N3CCCCCC3)cc2)n1 | inactive |
| Cc1nc(CC(=O)c2ccc(O)cc2O)cs1 | inactive |
| OCCNc1ccc(Cl)cc1 | inactive |
| CC(=O)Nc1nc(-c2ccc(Cl)cc2)nc(C)c1C(C)=O | inactive |
| C#CCOc1c(Cl)cc(/C=N/O)cc1OC | inactive |

| Compound | outcome |
| --- | --- |
| CC(C(=O)NC1C=CS(=O)(=O)C1)N1C(=O)/C(=C/c2ccc(Cl)cc2)SC1=S (stereo unspecified) | inactive |
| COc1cc(C)c(Cc2cnc(N)nc2N)cc1OC | inactive |
| CCn1cc(C(=O)O)c(=O)c2cc(Br)ccc21 | inactive |
| COc1ccc(NC(=O)CSc2nccn2-c2ccccc2)cc1 | inactive |
| Cc1ccc(OCc2nnc(SCC(=O)Nc3ccc4c(c3)OCO4)n2C)cc1 | inactive |
| Cc1cc(C)c(C#N)c(SCC(O)CS(=O)(=O)Cc2ccccc2)n1 (stereo unspecified) | inactive |
| CCn1c(Cc2c(C)[nH]c3ccccc23)n[nH]c1=S | inactive |
| O=C1CSc2ccccc2N1Cc1ccc(F)cc1 | inactive |
| COc1cc(C2SCC(=O)N2c2nnc(C34CC5CC(CC(C5)C3)C4)s2)cc(OC)c1OC (stereo unspecified) | inactive |
| C/C(=C\c1ccco1)C1Nc2cccc3cccc(c23)N1 | inactive |
| CN1CCN(C(c2cccc(C(F)(F)F)c2)c2nnnn2C(C)(C)C)CC1 (stereo unspecified) | inactive |
| O=C(O)c1cc(O)c2c(c1)[C@@H]([C@H]1c3cc(C(=O)O)cc(O)c3C(=O)c3c(O[C@@H]4O[C@H](CO)[C@@H](O)[C@H](O)[C@H]4O)cccc31)c1cccc(OC3O[C@H](CO)[C@@H](O)[C@H](O)[C@H]3O)c1C2=O (stereo partly specified) | inactive |
| CN1CCN(c2c(F)cc3c(=O)c(C(=O)O)cn4c3c2OCN4C)CC1 | inactive |
| COc1ccc(-n2c(=O)c3ccccc3n(CC(=O)Nc3cc(C)on3)c2=O)cc1OC | inactive |
| CCn1cc(C(=O)O)c(=O)c2cc(F)c(N3CCN(C(=S)NC(=O)c4ccc(F)c(F)c4)CC3)cc21 | inactive |
| COc1ccccc1CC1(C)NC(=O)N(CC(=O)N2CC(C)OC(C)C2)C1=O (stereo unspecified) | inactive |
| CCn1nc(C(=O)O)c(=O)c2cc3c(cc21)OCO3 | inactive |
| Cc1snc(S(=O)(=O)/C(C#N)=N\Nc2ccccc2)c1C#N | inactive |
| COc1ccc(N2C(=O)[C@@H]3[C@H](C2=O)[C@H]2c4ccccc4C=CN2[C@@H]3C(=O)Nc2ccccc2)cc1 | inactive |
| Cc1cc(C(C)c2ccccc2)c(O)c(CN2CCOCC2)c1C (stereo unspecified) | inactive |
| CC(CN1CCOCC1)C(=O)c1ccccc1 (stereo unspecified) | inactive |
| CC(C)NC(=O)/C(=N\O)c1ccccc1 | inactive |
| CCC(CC)C(=O)Nc1cccc(C(=O)N2CCCC2)c1 | inactive |
| O=C(c1ccccc1)N1CCSC1=S | inactive |

| Compound | outcome |
| --- | --- |
| CCCCCOc1ccc(NC(=O)C(=O)NCCC2=CCCCC2)cc1 | inactive |
| O=C(CSc1nncs1)Nc1ccc2c(c1)OCCO2 | inactive |
| CC(O)CNc1cc(N)c([N+](=O)[O-])cc1[N+](=O)[O-] (stereo unspecified) | inactive |
| CCNC(=O)COC(=O)CCC(=O)c1cccs1 | inactive |
| COCCNS(=O)(=O)c1cccn1-c1ncc(C(F)(F)F)cc1Cl | inactive |
| Cc1cc(C)cc(-n2nc(C)cc2N)c1 | inactive |
| Cc1cccc(NC(=O)CCC(=O)OCc2ccc(Br)cc2)c1 | inactive |
| CCOC(=O)CN1C(=O)C(C)(C)Oc2ccc(C(=O)Nc3ccccc3OC)cc21 | inactive |
| O=C(O)C1CCC(N2C(=O)C3CCCCC3C2=O)CC1 (stereo unspecified) | inactive |
| COC(=O)c1ccc(CSc2nnnn2-c2ccccc2)o1 | inactive |
| Cc1ccccc1-n1nc(-c2ccc(N)cc2)cc1N | inactive |
| CC(=O)c1cccc(NC(=O)Nc2cccs2)c1 | inactive |
| CC(=O)c1cccc(NC(=O)Nc2cc3sccc3n2C)c1 | inactive |
| O=C(CSCc1ccccc1)Nc1ccc2c(c1)OCO2 | inactive |
| CN(C)C(CNC(=O)Nc1cccc(Cl)c1)c1cccnc1 (stereo unspecified) | inactive |
| Cc1cc(CNC(=O)Nc2ccc3c(c2)OCO3)nn1C | inactive |
| O=C(NCc1ccccn1)Nc1cccc(Cl)c1 | inactive |
| Cc1ccccc1CS(=O)(=O)c1snnc1C | inactive |
| CCOC(=O)c1cnc2ccccc2c1Nc1ccc2c(c1)OCCO2 | inactive |
| CCOC(=O)c1cnc2ccc(OC)cc2c1Nc1ccc2c(c1)OCCO2 | inactive |
| Cc1cc(Nc2ccccc2F)n2ncnc2n1 | inactive |
| Cc1nn(-c2ncc(C(F)(F)F)cc2Cl)c(=O)n1-c1cccc(Cl)c1 | inactive |
| N/C(=N\OC(=O)Nc1ccc(Cl)cc1)c1ncc(C(F)(F)F)cc1Cl | inactive |
| CCCCNC(=O)OC1CCS(=O)(=O)C1 (stereo unspecified) | inactive |

| Compound | outcome |
| --- | --- |
| Cc1ccc2nc(-c3ccc(Br)o3)oc(=O)c2c1 | inactive |
| COC(=O)C1=C(C)N(C)C(=O)/C1=C\c1ccco1 | inactive |
| C=CC1=C(C(=O)O)N2C(=O)[C@@H](NC(=O)/C(=N\O)c3csc(N)n3)[C@H]2SC1 (stereo in doubt) | inactive |
| O=C1CC(SCc2nc3ccccc3[nH]2)C(=O)N1c1ccc(Cl)cc1 (stereo unspecified) | inactive |
| O=C(NC1CCCCC1)C(c1ccncc1)N(CC1CCCO1)C(=O)C(F)(F)F (stereo unspecified) | inactive |
| O=C(Nc1ccc(Cl)cc1)N1CC=CCC1 | inactive |
| Cn1cccc1CC(=O)NNC(=S)Nc1ccc(Cl)cc1 | inactive |
| CCC(CC)c1nnc(NC(=O)Oc2ccccc2)s1 | inactive |
| CCN(CC(=O)N1CCN(Cc2ccccc2)CC1)S(=O)(=O)c1ccc(F)cc1 | inactive |
| S=C(Nc1ccc2snnc2c1)N1CCN(c2ccccn2)CC1 | inactive |
| Cc1ccccc1NC(=O)Nc1cccs1 | inactive |
| CCN(CC)CCN(Cc1cc2cc3c(cc2[nH]c1=O)OCCO3)C(=O)NC1CCCCC1 | inactive |
| COc1ccccc1NC(=S)NC(=O)C(C)(C)C | inactive |
| Nc1ccc2c(c1)C(=O)N(CC1CCCO1)C2=O (stereo unspecified) | inactive |
| Nc1ccc2oc3ccccc3c2c1 | inactive |
| CCOC(=O)c1cn(CC)c2cc(N3CCOCC3)c(F)cc2c1=O | inactive |
| CCCc1cc(N2CCN(c3ccccn3)CC2)n2nc(C)c(-c3ccccc3)c2n1 | inactive |
| CCCN(CCC)CCCNS(=O)(=O)c1ccc2c(c1)oc(=O)n2C | inactive |
| COC(=O)Cn1c(C)nc2ccccc21 | inactive |
| O=C(O)CCc1nn2c3ccccc3n(CC(=O)c3ccccc3)c2nc1=O | inactive |
